According to PubChem BioAssay AID1347426 (Functional Genomics Laboratory (NCATS/FGL), 2020):
In all, about 31,000 sequences went through this assay and about 1,400 (4.5%) were called active. Many of the other results were omitted from the sample, so actives are more common in it than they were. A number with no mark means an inactive call.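 Rule for the calls: active = median seed-adjusted z-score above 1 or below -1; inactive = the rest.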

Assay: Novel Modifiers of Survival Motor Neuron (SMN) Protein: Gene Identification via Genome-wide siRNA Screen;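 note: luminescence tracks full-length SMN protein made from the SMN2 reporter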
Conditions: HEK293T SMN2-luciferase reporter, siRNA knockdown, 72 h; actives lie on both sides
Outline: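 HEK293T cells stably carrying an SMN2 promoter/splicing cassette–luciferase reporter were reverse-transfected with 1 pmol siRNA per well (druggable-genome library, 3 siRNAs per gene) and grown 72 h at 37 °C. Luminescence, normalized to negative-control siRNA and log10-transformed, was scored as MAD.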

Sequence | median seed-adjusted z-score
GAUUCGUUCUUCUACAACUTT against PSMD2 | -1.44 (active)
CGUAUAGUCAAAGCUCAAATT against ZNF24 | 0.388
GGAUCGAACCCAUGGAUCATT against ROCK2 | -0.149
GCAGUUCGGCAGUAUCUGUTT against PSMD6 | -1.03 (active)
CGUGAUUGACUAUGAGGAATT against GRM6 | -0.0544
CAACGGGACUAUUAUGAUATT against HNRNPC | -2.15 (active)
CGUCUUCCUUGUGCGCCUATT against COL20A1 | -0.0033
GACCAAGCGCAAAACCAAATT against HOMEZ | -0.0614
GAGCAAUGCUGACUAUCAATT against CNOT7 | 0.716
CCCAGACUCUAGAUAGACATT against SULT1C3 | -0.731
CCAACUCAUUGAUAGGGAUTT against PRPH2 | 0.0931
CUCCUGCAGUUGAAGGUGATT against FKBP8 | -0.304
CCACCAAAGUUCACCCUGATT against LMNA | -0.409
GGUUGGAACUCGUUCCUCATT against NLGN4X | -0.1
CUGGAUGAGGUGUACCUUATT against XPNPEP1 | -1.5 (active)
GGACAAGUAGCAAAGCGAATT against SLC7A14 | 0.132
GGGCAGUUGAUGAACGAAUTT against COG2 | 0.791
GCAUAUAUCAAGAAUUCAATT against CLIC4 | -0.498
GGCACGUCCUGUUACACCATT against LMO4 | -0.067
AGUUCUACAUGCCGGAUGATT against GGTLC1 | -0.298
AGCUGGAGGUCAACAAGUATT against TIMP3 | -1.05 (active)
GGAUACCCAAUGCAAAUUATT against MMP16 | 0.144

Sequence | median seed-adjusted z-score
CCUCAGAACCGGCAAGAAATT against TNFAIP1 | 0.0766
GGACUCACCAAAUAGAUCATT against ZNF818 | -0.223
CCAGUCGCGUAAGACAACATT against PYDC1 | -1.44 (active)
CAAAGACCCUUUAUUCGAATT against BTBD10 | 0.695
AGACCCAGCUAGAUUCUGATT against GPR152 | -0.9
CAGCUGCAAUUCUAGCUAATT against RETSAT | -1.7 (active)
AAGAUGCUCUCCCACCUAATT against POLD4 | 0.225
CCAGCUCCUUUAUCAAGCATT against RAD51 | 0.594
GGAUAAUGAGUCGGAAGUATT against CNTN4 | -0.407
GGGUUGGUGUGAUUGGAGUTT against LOC647743 | -0.203
CGACAUCAGCUGAUAAUCATT against NPY1R | 0.76
GCCCUCUGUUGGAUAUCUATT against AZIN1 | -1.14 (active)
CUAUUUCCCUGCCUUCGAATT against GSTA3 | 0.334
GCCUUUAUGUCAUCCUCAATT against ZNF626 | 0.185
GCUCAGAUGUUAUUCGGGATT against SKIV2L | 0.209
CAACAUGCCCAUUCGCUUUTT against ADIPOQ | 0.557
GCAGUGAUCUAGUCUCUUUTT against GLRX | -0.0561
GCUUUGACCUUCUUAGCAATT against SMARCAL1 | -0.145
GUCAUCAACGGAAACAUAATT against EIF3G | -0.198
GGACGACUUCUUUAAGUCATT against PGD | -1.55 (active)
CAAUCACUGUGGAAUAUCATT against INPPL1 | 0.199
GGAUCGGAUGGAUAAGAAUTT against CTTN | -0.314

Sequence | median seed-adjusted z-score
GCAGCUCACUUAAGGCCUATT against VPS18 | 0.181
GCAGCUCCGAAUUCAGGAATT against TFE3 | -0.0442
GCAAAGCCCUGUCAAACAATT against NPM2 | 0.215
CACCUGUUCGUGUCCUUCATT against SCTR | -0.352
CUCUGGGAGUCACGACUUUTT against GPR37L1 | -0.0348
CCAUCUAGAGUAUCACGCATT against CYGB | -0.34
GGCUAUGAUCAAAUCCUUATT against SLC17A4 | 0.262
GGGACCAAAAUCAAUGAAATT against PCBP3 | -0.0373
CGCUCUCUUCACUUACGAATT against MYO10 | 0.8
GAACGUAAGAAAUACAAUUTT against HSPA4L | 0.288
UCCUAACCUCAGAAACUGATT against CAPS | -1.25 (active)
GCAGAAUACUUCUAUGAAUTT against WIF1 | -0.521
GGCUAACAAUUUGUCCAGUTT against SEC22B | -0.106
CCAUCACCCGUGAAGAGAATT against CRYAB | 0.354
CAGUAGCAGUGGAAUGGGATT against RBMX | 0.0941
CAGUAGAUGUGGAAAAGGATT against PTK2B | 1.71 (active)
GAGAGAAACUGUCAGAGUATT against RNF185 | -0.388
GGAACAUUUUUGACGGAUUTT against SCN8A | 0
GAAUUGGAGAGGCAACAAATT against LMO7 | 0.417
GACCAGAUCUUUAAUCUCATT against RGS10 | 0.304
GGUUAAUAUUGCGAAAGUATT against TXNDC1 | 0.458
GCAUUGACUGGUCCUAUGATT against CPA2 | 0.0374

Sequence | median seed-adjusted z-score
CAGCUACGGAAGAACCUGATT against PHF21A | 0.179
CGAUAAAGACGGAUUCUAATT against MATK | -0.754
CAUCAUUACUGUUGAGGGATT against CSRP2BP | -0.526
GCAUCAAUGUACCUCCACATT against ETV4 | -0.186
CUAUGGACUUCAUCGCUUUTT against EEF1E1 | -1.45 (active)
CACGUGCAGAGUGUCGAUATT against EEF1D | 0.421
GGAUCUCACAGGUUCCGUUTT against LARS2 | 0.25
GUCCGGUGUUUGAACCUGATT against ABHD2 | -1.21 (active)
GCCUUGUAAAAAUCAACUUTT against ZNF528 | -0.0746
CGGCCUUGAUAAACUGAAATT against SNAPC3 | -1.72 (active)
ACAAGAACCCUGACAAUAATT against DNAJB8 | -1.09 (active)
AGUUUGAUGUUAUCAAUCUTT against PRKAG1 | 0.431
GUGAUAAAGUGAUAAGAUUTT against CPA6 | 0.343
GUGCUAACUCAAUUCCAUATT against SSBP3 | 0.00592
GGUCCGCUACUACCACCAATT against FUT4 | -0.24
GCUCUAACCUCACUAAUCATT against ZNF256 | 0.00739
GCAUCUCAAUAUCAACAAUTT against LINGO2 | 0.123
GGCUCUUGGAAUAACUGAATT against SERPINI1 | 0.127
ACAUCAACGUGGAACGAGATT against EIF4A1 | -1.05 (active)
GAGCUGUAUUUCUAUGUCATT against PLXNA3 | 0.255
CGUCUUUCCAGAAUUCAAATT against HGS | 1.16 (active)
GCAUCCUGUUUGUAAAUGATT against DLG4 | -0.498

Sequence | median seed-adjusted z-score
GCAUGGAGCAGAUCGUGUUTT against ITPR3 | -1.28 (active)
GCUCAAGAGCUUGCACAGATT against SLC25A42 | -1.02 (active)
GAGCAGAACCGCAUCAUAUTT against UCN | -0.472
UUGUGGAUGUUGAACCUAATT against SNRPD1 | -2.97 (active)
ACGCAGAUUUCUACAGAAATT against COX6C | -0.0449
CAGCAUACUUUAUCGCCUUTT against DICER1 | 0.101
CCUUUACUUUCUAUAGAAATT against ZNF573 | -0.169
GGCCGGAGAUUAUCCUCAATT against MIXL1 | -0.204
GGAUAUGGUGAGAAUAGAATT against MTHFS | 0.166
CAAGUUCCUUAACAAGGAATT against EIF2B4 | 0
CAACCAUCGAGCAAAUGAATT against MAPK1 | 0
GGAAGAUCAUAGAAGUUGATT against SLC1A1 | 0.0967
GGAUAGAAUAUGUAACGGUTT against SUPT6H | -2.54 (active)
CCACGGCUGCAACAUCUUUTT against PDE2A | -0.2
AGACCAUCCCUAACGGAUATT against PRELP | -0.0579
GCUUGAGAACUACCAGGUUTT against TAL2 | -0.395
ACGGCUCUGUGGACACAGATT against GPR78 | 0.607
AUACAGAUCUAAUAGAGUUTT against NAT1 | -0.0665
GCUCAAAUUGUUUUGCGUUTT against AKR1D1 | 0.211
GCAUUUCGCUGUACAAGUUTT against IPO4 | -0.0188
AAUAUUUGCUGUUCGUCAATT against MOCS2 | 0.0327
